This is an account of results in PubChem BioAssay AID2552 (National Center for Advancing Translational Sciences (NCATS), 2010).

Calls of active or inactive are those of the source. How the calls were made is not given here.

Chain of Thyroid hormone receptor beta (Homo sapiens) (P10828 whole entry, looked up, the tested form may be a part): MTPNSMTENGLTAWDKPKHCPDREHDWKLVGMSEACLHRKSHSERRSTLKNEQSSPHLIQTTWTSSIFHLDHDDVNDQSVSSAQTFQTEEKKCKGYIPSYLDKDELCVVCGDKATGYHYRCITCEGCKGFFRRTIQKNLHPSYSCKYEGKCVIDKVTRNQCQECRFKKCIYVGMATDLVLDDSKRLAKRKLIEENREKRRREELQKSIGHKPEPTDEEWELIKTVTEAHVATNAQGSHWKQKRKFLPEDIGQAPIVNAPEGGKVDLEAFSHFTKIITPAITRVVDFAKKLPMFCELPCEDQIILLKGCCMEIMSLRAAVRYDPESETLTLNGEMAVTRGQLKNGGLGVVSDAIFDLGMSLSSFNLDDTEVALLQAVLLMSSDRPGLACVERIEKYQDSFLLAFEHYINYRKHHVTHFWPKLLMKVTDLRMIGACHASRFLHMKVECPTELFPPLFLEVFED

This assay addresses Thyroid hormone receptor beta (Homo sapiens) (UniProt P10828). Briefly: Irreversible Binding Assay for Inhibitors of the Interaction of Thyroid Hormone Receptor and Steroid Receptor Coregulator 2. As to conditions: TRb LBD-SRC2 peptide FP after dialysis, at 100 µM. From the text: NIH Molecular Libraries Probe Production Network [MLPCN] NIH Chemical Genomics Center [NCGC] MLPCN Grant: DK058080 Assay Provider: R. Kip Guy, St. Jude Children's Research Hospital NCGC Assay Overview: Thyroid receptor (TR) regulates many homeostatic processes including basal metabolism, cardiovascular function, body weight, and lipid trafficking. TR modulators are potential therapeutics for obesity and hyperlipidemias but current thyroid analogs have undesirable side effects, particularly cardiac stimulation. To identify whether inhibitors irreversibly block the interaction of TR with the steroid receptor coregulator 2 (SRC2), a fluorescence polarization assay was used (Arnold et al., 2006). […]
NCGC Assay Protocol Summary: One milliliter TRb (1 uM) was incubated with DMSO (4 %), SRC2-2 peptide (100 uM) or compound (100 uM) for 3 hr in assay buffer (20 mM Tris hydrochloride, pH 7.4, 100mM NaCl, 10% glycerol, 1mM EDTA, 0.01% NP-40, 1mM DTT, 1uM T3 and 4% DMSO). […] The protein samples were concentrated using a 10K spin filter column (Amicon Ultra, Millipore) and then quantified by Bradford analysis. For each sample, 20 uL assay buffer containing 2 uM TRb and 40 nM SRC2 Texas Red probe was incubated in a 384 well plate for 3 hr at ambient temperature and read by an Envision (Perkin Elmer) to detect fluorescence polarization of SRC2-2 Texas Red (555 nm excitation and 632 nm emission). […]
Take `CC1(C)C2CCC1(C)C(NC(=O)COC(=O)c1ccc(S(C)(=O)=O)c([N+](=O)[O-])c1)C2` (stereo unspecified): the activity change, negative = inhibition is -96% (active).
